An excerpt weighted towards active compounds, which were near 9.3% of everything screened.
Rab9 promoter act: Rab9 promoter activation | Potency, µM (highest dose often 9.22 µM), inactives show at the highest dose activation, negative = inhibition, hits mostly activators | Huh7 Rab9 promoter-luciferase reporter, luminescence, 24 h | hit rate 2.8% among 320,000; also: % of control where 0% means no effect; nearly all actives have a fitted effect of over 60% in size
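Luminescence read-out: Huh7 cells stably expressing Rab9-luciferase, treated 24 h with compound at 37 °C, then lysed with luciferase reagent for 10 min at ambient before reading.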
NPC1 prom act: activates the NPC1 promoter; Huh7 NPC1 promoter luciferase reporter, 24 h; Potency, µM (highest dose often 9.22 µM), inactives show top-dose activation, most hits filed as activators; hit rate 2.4% among 320,000; AID 485313; also: % of control where 0% means no effect; nearly all actives have a fitted effect of over 60% in size
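Luciferase expression driven by the NPC1 promoter was measured in stably transfected Huh7 cells after a 24 h compound incubation, using a luciferase reagent and a luminescence read.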
SMN2 splice enh: SMN2 splice variant enhancement; HEK293 SMN2-luciferase splicing reporter, luminescence, 30-36 h; hit rate 2.8% among 210,000; Potency, µM (titrated, usually from 46.1 µM), inactives show at the top dose activity change, positive = activation, actives largely listed as activators; also: % of control where 0% means no effect; nearly all actives have a fitted effect of over 55% in size
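HEK293 cells carry an SMN2 […]–luciferase reporter in which exon 7 inclusion puts luciferase in frame. Cells were plated 10-12 h before compound addition, then incubated 30-36 h at 37C. ONE-Glo luminescence was read; sodium butyrate at 4.5 mM final served as control.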
ELG1 genotox: inducers of genotoxicity in HEK293T ELG1-luciferase cells; HEK293T ELG1-luciferase reporter, luminescence, 16 h; Potency, µM (doses to about 46 µM), without a hit: at the highest dose activity change, positive = activation, actives largely listed as activators; AID 504466; hit rate 1.3% among 330,000; also: % of control where 0% means no effect; nearly all actives have a fitted effect of over 60% in size
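Quantitative HTS format in 1536-well plates. HEK293T ELG1-luciferase reporter cells receive test compound and are incubated 16 hr at 37 °C, 5% CO2; ONE-Glo added, 30 min room temperature, then luminescence read.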
ELG1 DNA repair: inhibitors of ELG1-dependent DNA repair in HEK293T cells; HEK293T ELG1-luciferase reporter, luminescence, 16 h; DNA damage induced by 5-fluorouridine; Potency, µM (top dose mostly 46.1 µM), inactives show at the top dose activity change, negative = inhibition, hits mostly inhibitors; hit rate 2.3% among 330,000; also: % is scaled to controls: 0 for no effect and ±100 for the full control effect; nearly all actives have a fitted effect of over 55% in size
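Quantitative HTS, concentration-response format. 2,000 cells/well co-treated with 5-fluorouridine and compound, 16 hr in 5% CO2 at 37 °C; ONE-Glo luminescence read after 30 min.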
FLuc counter: counter-screen for miR-21 project: firefly luciferase inhibitors or activators | P08659 | purified FLuc, Km substrates, luminescence inhibition | Potency, µM (top dose mostly 57.5 µM), for inactives: at the highest dose activity change, negative = inhibition, most hits filed as inhibitors | hit rate 6.9% among 360,000;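 also: plate controls were vehicle for no effect and reference inhibitor for full effect; nearly all actives have a fitted effect of over 55% in size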
Target sequence (P08659 whole entry, looked up): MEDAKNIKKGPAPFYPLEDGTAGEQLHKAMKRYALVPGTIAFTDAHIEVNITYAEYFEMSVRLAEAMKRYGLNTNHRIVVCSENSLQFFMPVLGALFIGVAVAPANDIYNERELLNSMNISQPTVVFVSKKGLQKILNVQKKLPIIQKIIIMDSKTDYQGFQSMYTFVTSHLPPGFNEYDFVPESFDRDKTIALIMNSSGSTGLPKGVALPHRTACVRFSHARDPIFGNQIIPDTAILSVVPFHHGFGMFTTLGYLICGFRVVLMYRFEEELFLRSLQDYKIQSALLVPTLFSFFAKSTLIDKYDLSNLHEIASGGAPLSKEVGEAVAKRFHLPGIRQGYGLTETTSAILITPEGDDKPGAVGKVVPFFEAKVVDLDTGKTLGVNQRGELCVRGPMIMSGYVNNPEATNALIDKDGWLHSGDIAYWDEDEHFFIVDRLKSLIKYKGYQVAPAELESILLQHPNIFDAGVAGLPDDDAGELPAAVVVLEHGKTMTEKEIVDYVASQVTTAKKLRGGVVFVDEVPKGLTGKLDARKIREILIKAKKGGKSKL
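Biochemical qHTS of compounds, final roughly 60 µM downward over six points, against 10 nM purified firefly luciferase using Km concentrations of substrates (10 uM D-luciferin, 10 uM ATP) in Tris acetate pH 7.5 buffer; luminescence output.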
* marks the source's active call; other numbers are inactive results; ? = inconclusive; . = no result shown; ! = not confirmed by another sample; [ ] = remark or other dose. Calls follow the shape of the dose curve; as a rule, active = well fitted curve in the direction sought with a large enough effect; inconclusive = small, poorly fitted or top-dose-only effect, or another doubt; inactive = no such curve, though single readings can be large; an effect the other way counts as inactive or inconclusive. Potency is read from the fitted curve at half-maximal effect.

SMILES	Rab9 promoter act	NPC1 prom act	SMN2 splice enh	ELG1 genotox	ELG1 DNA repair	FLuc counter
CCC(C)NC(=O)c1c(N)n(CC2CCCO2)c2nc3ccccc3nc12 (configuration not stated)	4%	-3%	-4%	-3%	21µM*	3%
COc1ccc2c(c1)[C@@]13CCCCC1[C@@H](C2)N(C)CC3 (some centres not stated)	.	.	-9%	.	.	.
COCCCn1c(N)c(C(=O)OC(C)COC)c2nc3ccccc3nc21 (configuration not stated)	0%	0%	12%	-8%	?	0%
COc1cc(O)cc2c1C(=O)OC(C)CCCC(=O)CCC/C=C\2 (configuration not stated)	-9%	-1%	.	-19%	-1%	-2%
COC(=O)[C@H]1C[C@@H]1[C@H](NP(=O)(c1ccccc1)c1ccccc1)c1ccccc1	-3%	-2%	-15%	0%	13%	3%
O=C(CCl)c1ccc(Cl)cc1Cl	.	.	0%	.	.	.
CC1N(C)c2cc(NC(=O)c3ccco3)c(P(=O)(Nc3ccc([N+](=O)[O-])cc3)N3CCOCC3)cc2C1(C)C (configuration not stated)	-26%	1%	-29%	-13%	18µM*	6%
CC(=O)c1c(C)n(Cc2ccccc2)c2ccc(O)cc12	-2%	8%	.	-10%	23µM*	1%
C[C@@]12Cc3cnc(-c4ccccc4)nc3C[C@@H]1CC[C@@H]1[C@H]3CC[C@@](C)(O)[C@]3(C)CC[C@@H]12	.	.	6%[9.22 µM]	.	.	.
CCc1ccccc1NC(=O)CN1CCN(C(=O)COc2ccccc2C#N)CC1	4%	-9%	.	-2%	?	1%
Nc1nc2c(ncn2[C@@H]2O[C@H](CO)[C@@H](O)[C@@H]2O)c(=[SH+])[nH]1.O=[N+]([O-])c1ccc(O)[c]([Hg])c1	.	.	-99%[9.22 µM]	.	.	.
O=C(NC1CC1)c1cn(Cc2ccccc2)nc1-c1ccccc1	0%	1%	.	-1%	8%	4%
CC(C)[C@]1(O)[C@@H](OC(=O)c2ccc[nH]2)[C@]2(O)[C@@]3(C)C[C@@]4(O)O[C@@]5([C@H](O)[C@@H](C)CC[C@]35O)[C@]2(O)[C@]41C	.	.	-2%[9.22 µM]	.	.	.
O[C@H](CN1CC1)[C@@H](O)CN1CC1	.	.	-12%[9.22 µM]	.	.	.
Cc1nc2ccccc2cc1C[N+]12CN3CN(CN(C3)C1)C2	.	.	-4%[9.22 µM]	.	.	.
Cc1cc(/C=C2\C(=O)NC(=S)N(C)C2=O)c(C)n1C1CCCCC1	-4%	-2%	1%	?	?	0.48µM*
Cc1cccc(NP(=O)(Oc2ccccc2F)Oc2ccccc2F)c1	-1%	1%	-7%[1.84 µM]	-8%	18µM*	4%
FC(F)(F)c1ccc(CSc2ccccn2)cc1	7%	1%	.	2%	3%	15µM*
CC(=O)OC(C)(C)/C=C/C(=O)[C@](C)(O)[C@H]1[C@H](O)C[C@@]2(C)[C@@H]3CC=C4[C@H](C[C@H](O)C(=O)C4(C)C)[C@]3(C)C(=O)C[C@]12C	-42%	-34%	-87%	-11%	5.2µM*	10%
O=C1/C(=C/c2ccccc2)C[C@@]2(O)[C@H]3Cc4ccc(O)c5c4[C@@]2(CCN3CC2CC2)C1O5 (some centres not stated)	.	.	.	-6%	18µM*	.
C/C(=N\OC(=O)NC(C)C)c1sc(-c2ccccc2)nc1C	?	4µM*	21%	6%	?	?
O=c1[nH]c(O)c(N=Nc2ccc([N+](=O)[O-])cc2)c(=O)[nH]1	24%	4%	-2%	4%	?	?
O=C(O)C[O][Sb][O]CC(=O)O	.	.	15%[9.22 µM]	.	.	.
C[C@@]12CC[C@H]3[C@@H](CC[C@H]4C[C@@H](O)CC[C@]43C)[C@H]1CC[C@@H]2C(=O)C[C@H](O)C(F)(F)F	.	.	-9%[9.22 µM]	.	.	.
COc1ccc(-n2c(C)nc3cc(C(=O)N4CCC5(CC4)OCCO5)ccc32)cc1	-2%	-6%	13%	-4%	-3%	1%
SMILES	Rab9 promoter act	NPC1 prom act	SMN2 splice enh	ELG1 genotox	ELG1 DNA repair	FLuc counter
O=C(O)CCn1cc(C=C2C(=O)NC(=S)NC2=O)c(-c2cc3ccccc3oc2=O)n1	12%	2%	-25%	0%	-16%	17µM*
COc1ccccc1-n1c(-c2ccc(C)cc2)nc2ccccc2c1=O	-1%	-3%	.	14%	2%	13µM*
CCCCC(=O)N/N=C/c1c(O)n(Cc2ccco2)c(=O)[nH]c1=O	1%	-3%	5%	-1%	15%	-2%
CC(=O)Nc1ccccc1C(=O)OCC(=O)c1ccccc1Cl	3.5µM*	?	17%	?	?	9.5µM*
CC(C)[N+](=O)[O-]	.	.	2%	.	.	.
CCC(=NCc1ccc2c(c1)OCO2)c1c(O)n(C)c(=O)n(C)c1=O	-11%	1%	.	-17%	15µM*	-2%
CN(C)[C@@H]1C(=O)C(C(N)=O)=C(O)[C@]2(O)C(=O)C3=C(O)c4c(O)cccc4[C@](C)(O)[C@H]3C[C@@H]12	.	.	1%[9.22 µM]	.	.	.
CC[C@]1(OC(=O)CN)C(=O)OCc2c1cc1n(c2=O)Cc2cc3ccccc3nc2-1	.	.	-30%[9.22 µM]	.	.	.
O=C(O)/C=C\C(=O)Nc1ccc(Oc2ccc(Br)cc2)cc1	-3%	-1%	-12%	0%	3%	19µM*
CN(C)C(=O)Nc1ccc(Cl)cc1	.	.	-6%	.	.	.
Cc1c(OCC(F)(F)F)ccnc1CS(=O)c1nc2ccccc2[nH]1 (configuration not stated)	4µM*	2.8µM*	-10%	13%	?	13µM*!
CC(=O)Nc1ccc(S(=O)(=O)N2CCSC2c2ccc(C)cc2)cc1 (configuration not stated)	4%	2%	-58%	-19%	16µM*	1%
O=C(Nc1nccs1)C(Cl)(Cl)Cl	3%	-6%	-7%	0%	5%	-1%
Nc1cc2nc3ccccc3nc2cc1N	28%	?	.	11%	?	19µM*
O=C1NC(=S)N(c2ccccc2)C(=O)/C1=C/c1ccco1	-5%	-4%	.	2%	6%	19µM*
c1ccc(NC2=Nc3ccccc3CC2)cc1	?	?	11%	16µM*	?	?
Cc1cccc(NC(=O)CSc2ccc(-c3ccco3)nn2)c1	14%	1%	-37%	-1%	-14%	27µM*
CCC(=NCc1cc(OC)cc(OC)c1)c1c(O)n(C)c(=O)n(C)c1=O	-25%	-6%	-45%	-17%	21µM*	8%
O=C(Nc1cccc(C(F)(F)F)c1)C1CCCN1S(=O)(=O)c1cccc2nsnc12 (configuration not stated)	.	.	-62%	.	.	-1%
C=CCOC(C)=O	.	.	-9%	.	.	.
CC(=O)OC(CC(=O)O)C[N+](C)(C)C (configuration not stated)	-7%	-2%	13µM*	-6%	18µM*	5%
N=C1c2ccccc2CN1CC(=O)c1ccccc1	?	6%	11µM*	?	?	15µM*
N#CC(Cl)Cl	.	.	-4%	.	.	.
CC(=O)[O-].CC(=O)[O-].O.O.[Cd+2]	.	.	-51%	.	.	.
CN1CCN(c2ccc(N)c(N3CCN(C)CC3)c2)CC1	-3%	6%	5%	3%	0%	-1%
NNCc1cccc(O)c1	-1%	-1%	-1%	6%	0%	2.7µM*
COC(C)(C)C	.	.	5%	.	.	.

Screening results from PubChem BioAssay.
